The source of these data is PubChem BioAssay.

Experiment [1] deals with Aerobactin synthetase IucA (Klebsiella pneumoniae hvKP1). The experiment can be described thus: Biochemical IucA enzyme inhibition primary screen of the Spectrum library (AID 1346200).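 Note: 100% = wells without compound and 0% = wells lacking enzyme.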 The settings on record: malachite green pyrophosphate, A620, at 8 µM, stronger effect = lower value.
The subject of experiment [2] is Aerobactin synthetase IucA (Klebsiella pneumoniae, hypervirulent). Put plainly: IucA enzyme inhibition, biochemical, LOPAC library, absorbance readout (AID 1346212).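 Note: 100% = no compound wells and 0% = no enzyme wells.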 The settings on record: IucA enzyme assay, absorbance (OD) readout; stronger effect = lower value;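 tested at 8 µM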.
Experiment [3] in a line: circadian clock period modulators, cell-based, LOPAC library, luminescence reporter (AID 2774).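 Note: values are relative to mean of DMSO wells on each plate.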 The settings on record: circadian reporter cells, at 7 µM, actives lie on both sides.
Experiment [4] relates to Hepatitis C virus NS3 helicase. Put plainly: HCV NS3 helicase inhibitors, primary screen, biochemical, fluorescence polarization, LOPAC1280 library (AID 687035; in the data active = inhibition above about 37%). The settings on record: Purified HCV NS3 helicase, Cy5-dT15 ssDNA binding fluorescence polarization; stronger effect = higher value; concentration not given here. Background: Polarisation of emitted light reports the rotation of a fluorescent probe.

A short description of experiment [5]: Cy5 fluorescence quenching or enhancement artefacts, artefact control for HCV NS3 helicase inhibitor project, biochemical, LOPAC1280 (AID 687037). The settings on record: Cy5-DNA-NS3h complex fluorescence interference counterscreen.
The nature of experiment [6]: survival rescue of mitochondrial mutant cells in low glucose, primary screen, MELAS cybrids, Rieske KO mouse fibroblasts, CellTiter-Glo (AID 1508586;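 active = mean z-score across replicates of 1.96 or higher in either the MELAS or the Rieske mutant cell line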;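 note: z relative to plate mean and SD of compound and empty wells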).
The nature of experiment [7]: viability rescue of complex I mutant cybrids, primary screen, cell-based, galactose medium, ATP luminescence (AID 1645843;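 active = z-score of at least 1.8 in each of two replicates, scored against plate mean and spread of sample wells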;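 note: positive z means more ATP and so rescue of galactose-driven cybrid death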). The settings on record: complex I mutant cybrid cells, 72 h, stronger effect = higher value.
Experiment [8] has as its target ATP-dependent translocase ABCB1 (Homo sapiens) (UniProt P08183). Put plainly: MDR1 (ABCB1) efflux transporter inhibition, cell-based (AID 377; in the data active = fluorescence slope change above about 50%). The settings on record: MDR1-expressing cells, fluorescent substrate accumulation slope; stronger effect = higher value; concentration not given here.
A short description of experiment [9]: sensitizers of A549 cells to miR-34 induction, primary screen, imaging, A549 dox-inducible miR-34, nuclei and caspase counts (AID 1347080;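 active = compounds whose cell count with miR-34 switched on is under 0.7 times the count with it off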). The settings on record: A549 miR-34 inducible, Hoechst nuclei count, 48 h, stronger effect = lower value.
The nature of experiment [10]: inhibitors of Cryptococcus chitosan production, flow cytometry, Cibacron Brilliant Red staining (AID 1347148).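 Note: compound exposure lasted three days at 37 degrees C.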 The settings on record: Cryptococcus neoformans chitosan, stronger effect = lower value; at 10 µM unless noted. In general terms: Flow cytometry measures light scatter and fluorescence of single cells or particles in a stream.

Molecules are shown by their SMILES. Values joined by “and” are separate entries in the source; they are usually repeats but may differ in a detail not shown here. Equal values may be shown once. Records with an inconclusive call do not appear. Active and inactive are the calls of the source. Unless noted, the rule behind the calls is not given here.

ATP-dependent translocase ABCB1 (Homo sapiens), sequence (P08183 whole entry, looked up): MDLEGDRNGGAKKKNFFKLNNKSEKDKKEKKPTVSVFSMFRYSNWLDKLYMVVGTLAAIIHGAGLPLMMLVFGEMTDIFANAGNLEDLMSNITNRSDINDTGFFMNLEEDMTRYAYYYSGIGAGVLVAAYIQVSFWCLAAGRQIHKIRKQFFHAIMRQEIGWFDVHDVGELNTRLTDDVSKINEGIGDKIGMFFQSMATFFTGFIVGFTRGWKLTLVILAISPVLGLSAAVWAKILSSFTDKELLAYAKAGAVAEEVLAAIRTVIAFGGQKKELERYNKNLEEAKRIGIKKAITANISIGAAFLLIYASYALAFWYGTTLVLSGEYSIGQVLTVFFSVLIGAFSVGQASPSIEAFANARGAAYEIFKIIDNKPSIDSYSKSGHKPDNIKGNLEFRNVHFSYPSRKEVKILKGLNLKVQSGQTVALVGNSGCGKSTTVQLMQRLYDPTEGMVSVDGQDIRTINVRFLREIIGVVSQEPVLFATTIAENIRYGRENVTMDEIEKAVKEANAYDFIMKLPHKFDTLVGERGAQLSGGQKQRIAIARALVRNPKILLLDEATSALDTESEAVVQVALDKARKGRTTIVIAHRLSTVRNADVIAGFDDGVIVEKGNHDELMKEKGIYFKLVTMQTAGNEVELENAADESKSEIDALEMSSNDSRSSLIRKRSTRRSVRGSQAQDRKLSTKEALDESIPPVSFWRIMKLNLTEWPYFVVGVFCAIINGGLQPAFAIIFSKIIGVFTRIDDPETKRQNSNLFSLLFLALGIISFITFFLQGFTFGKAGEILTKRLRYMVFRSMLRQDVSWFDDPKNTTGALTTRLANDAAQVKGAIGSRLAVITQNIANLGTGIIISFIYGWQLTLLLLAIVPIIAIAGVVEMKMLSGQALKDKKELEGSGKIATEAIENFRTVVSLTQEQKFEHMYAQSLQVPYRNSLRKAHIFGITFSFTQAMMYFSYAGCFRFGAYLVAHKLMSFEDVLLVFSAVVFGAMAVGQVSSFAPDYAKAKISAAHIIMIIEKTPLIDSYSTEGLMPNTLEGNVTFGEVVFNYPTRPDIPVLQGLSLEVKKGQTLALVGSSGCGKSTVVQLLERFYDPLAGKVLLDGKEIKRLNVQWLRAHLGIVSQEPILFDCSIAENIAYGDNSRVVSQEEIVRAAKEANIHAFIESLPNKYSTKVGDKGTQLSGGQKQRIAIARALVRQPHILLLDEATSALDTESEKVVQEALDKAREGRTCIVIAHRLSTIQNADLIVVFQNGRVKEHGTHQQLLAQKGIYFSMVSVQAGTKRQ

A word on the remaining activity: it is the signal under treatment as a percentage of the control signal. Turning to `O=C(O)/C=C/c1ccc(O)c(O)c1`, the activity remaining in experiment [1] was 101% (inactive). In experiment [2], the remaining activity is 117% (inactive).
The matching figures for `NCCS(=O)(=O)O`: 123% (inactive) and 97.8% (inactive).
`CCN(Cc1ccncc1)C(=O)C(CO)c1ccccc1` (stereo not drawn): the activity remaining in experiment [1] was 98.9% (inactive). In experiment [2], the remaining activity was 98.9% (inactive).
What is called inhibition is the relative decrease from the control value, in per cent. For the compound `CCn1cc(C(=O)O)c(=O)c2ccc(C)nc21`, the period change in experiment [3] was -0.11 h (inactive). Besides, the inhibition in experiment [4] is -5% (inactive). Besides, the fluorescence ratio (interference) in [5] was 1 (inactive). The activity remaining in experiment [1] is 117% (inactive). The remaining activity in [2] was 122% (inactive). For the same compound, the z-score was -0.303 (inactive) and 0.479 (inactive) in experiment [6] (MELAS cybrid survival, CellTiter-Glo 48 h, stronger effect = higher value); 0.386 and -0.565 in [6] (Rieske KO mouse fibroblast survival, CellTiter-Glo 72 h); 0.725 (inactive) and 0.425 (inactive) in experiment [7].
`NC(=O)c1cnccn1`: the activity remaining in [1] is 102% (inactive). For the same compound, in [2], the remaining activity was 80.6% (inactive).
The matching figures for `CNC[C@H](O)c1cccc(O)c1`: 103% (inactive) and 112% (inactive).
Take `C[C@H](CS)C(=O)N1CCC[C@H]1C(=O)O`: the activity remaining in experiment [1] is 99.1% (inactive). For the same compound, the remaining activity in [2] is 99.3% (inactive).
The matching figures for `CC(C(=O)O)c1cccc(C(=O)c2ccccc2)c1` (stereo not drawn): 106% (inactive) and 120% (inactive).
As to `Cn1c(=O)c2[nH]cnc2n(C)c1=O`, the activity remaining in experiment [1] is 120% (inactive). In addition, the remaining activity in [2] is 111% (inactive) and 102% (inactive).
`CN(C)CCCN1c2ccccc2Sc2ccc(C(F)(F)F)cc21`: the activity remaining in [1] was 108% (inactive). Moreover, the remaining activity in [2] was 97% (inactive).
Taken in the same sequence, the figures for `C#CCN(C)Cc1ccccc1` were 122% (inactive) and 80.8% (inactive).
Taken in the same sequence, the figures for `CNCCCN1c2ccccc2CCc2ccccc21` were 100% (inactive) and 105% (inactive).
For the compound `Clc1ccccc1C(c1ccccc1)(c1ccccc1)n1ccnc1`, the activity remaining in [1] is 113% (inactive). Also, the remaining activity in [2] was 117% (inactive).
For the compound `C=C1C2CC[C@H]3[C@]4(C)C[C@H](OC5OC(CO)C(OS(=O)(=O)O)C(OS(=O)(=O)O)C5OC(=O)CC(C)C)C[C@@H](C(=O)O)[C@H]4CC[C@]3(C2)[C@H]1O` (stereo partly drawn), the fluorescence slope change in experiment [8] was 23.6% (inactive).
Still for that read-out and setting: under `O=C(O)P(=O)(O)O` stands 95.2% (active).
With `O=C1CC2OCC=C3CN4CC[C@]56c7ccccc7N1C5[C@H]2[C@H]3CC46` (stereo partly drawn), the fold change in experiment [9] is 0.917 (inactive).
`CNC(C)[C@@H]1CC[C@@H](N)[C@@H](OC2[C@@H](N)C[C@@H](N)[C@H](OC3OC[C@](C)(O)[C@H](NC)[C@H]3O)[C@H]2O)O1` (stereo partly drawn): the fold change in experiment [9] was 0.833 (inactive).
For `O=C1OCCN1/N=C/c1ccc([N+](=O)[O-])o1`, the fold change in experiment [9] (cell number ratio, induced over uninduced) is 0.857 (inactive).
Take `CC(=O)C1=C(O)C2C3c4c[nH]c5cccc(c45)CC3C(C)(C)N2C1=O` (stereo not drawn): the fold fluorescence in [10] is 4.14 [at 148.6 µM] (inactive).
`CCCn1c(=O)c2c(ncn2C)n(CCC)c1=O`: the remaining activity in experiment [2] is 110% (inactive).
On the same count and under the same terms, under `C#Cc1ccc2c(c1)C(=O)N(C)Cc1c(C(=O)OCCCc3nc(C(=O)O)c4n3-c3ccc(C#C)cc3C(=O)N(C)C4)ncn1-2` stands 97.1% (inactive); under `O=C(O)CP(=O)(O)O`, 89.1% (inactive); under `CCCCCCCCCCC/C=C\C(C)(C)/C=C\CCCC(=O)O`, 86.5% (inactive).
Same read-out and setting: in the case of `C#CCN(C)CCCOc1ccc(Cl)cc1Cl` it was 122% (inactive); in that of `Clc1ccc(N2CCN(Cc3c[nH]c4ncccc34)CC2)cc1`, 92% (inactive); in that of `CCCn1c(=O)c2[nH]c(-c3ccc(OCC(=O)NCCN)cc3)nc2n(CCC)c1=O`, 109% (inactive).
With `CN(C)S(=O)(=O)c1ccc2c(c1)/C(=C/c1cc3c([nH]1)CCCC3)C(=O)N2`, the remaining activity in experiment [2] was 121% (inactive).
As for `Nc1nc(Nc2ccccc2)nc2c1ncn2[C@@H]1O[C@H](CO)[C@@H](O)[C@H]1O`, the remaining activity in experiment [2] is 106% (inactive).
On the same count and under the same terms, under `[Li+]` stands 102% (inactive); under `O=C(O)/C(=C/c1c(C(=O)O)[nH]c2cc(Cl)cc(Cl)c12)c1ccccc1`, 117% (inactive); under `N=c1c[n+](N2CCOCC2)[n-]o1`, 108% (inactive).
On the same count and under the same terms, under `O=S(=O)(c1cccc2c(I)cccc12)N1CCCNCC1` stands 107% (inactive).
The same measure, in the same setting: in the case of `OC1(c2ccc(Cl)cc2)CCN(Cc2c[nH]c3ccccc23)CC1` it was 112% (inactive).
Turning to `Nc1ccc(-c2nc3ccc(-c4nc5ccc(N)cc5[nH]4)cc3[nH]2)cc1`, the remaining activity in [2] is 114% (inactive).
Same read-out and setting: under `Nc1ncnc2c1ncn2[C@@H]1O[C@H](COP(=O)(O)OP(=O)(O)OP(=O)(O)OP(=O)(O)OC[C@@H]2O[C@H](n3cnc4c(N)ncnc43)C(O)[C@@H]2O)[C@H](O)C1O` (stereo partly drawn) stands 91.8% (inactive); under `OC[C@H]1O[C@@H](n2cnc3c(N[C@H]4CCC[C@@H]4O)ncnc32)[C@H](O)[C@@H]1O`, 123% (inactive).
Same read-out and setting: in the case of `COc1nc(C)nc(Cl)c1NC1=NCCN1` it was 119% (inactive).
Same read-out and setting: in the case of `CC(=O)S[C@@H]1CC2=CC(=O)CC[C@]2(C)[C@H]2CC[C@@]3(C)[C@@H](CC[C@@]34CCC(=O)O4)[C@H]12` it was 108% (inactive); in that of `CSC(N)=NCCC[C@H](N)C(=O)O`, 123% (inactive); in that of `N#C/C(=C\c1ccc(O)c(O)c1)C(=O)NCCCNC(=O)/C(C#N)=C/c1ccc(O)c(O)c1`, 98.2% (inactive).
In the case of `O=C(O)/C=C/c1cnc[nH]1`, in experiment [2], the remaining activity was 101% (inactive).
Consider `CNC(=O)[C@H]1O[C@@H](n2cnc3c(NCc4cccc(I)c4)ncnc32)[C@H](O)[C@@H]1O`, for which the remaining activity in [2] is 114% (inactive).
On the same count and under the same terms, in the case of `Cc1ccc(OC[C@H](O)[C@H](C)NC(C)C)c2c1CCC2` it was 101% (inactive); in that of `COc1cc([C@@H]2c3cc4c(cc3[C@@H](O[C@@H]3O[C@@H]5CO[C@@H](C)O[C@H]5[C@H](O)[C@H]3O)[C@H]3COC(=O)[C@H]23)OCO4)cc(OC)c1O`, 127% (inactive).
On the same count and under the same terms, in the case of `N=c1ccn2c(n1)O[C@H]1[C@H](O)[C@@H](CO)O[C@H]12` it was 95.9% (inactive); in that of `CN1CCCC1c1cccnc1` (stereo not drawn), 115% (inactive); in that of `N[C@H](C(=O)O)[C@H](O)C(=O)O`, 106% (inactive).
Same read-out and setting: in the case of `CCCCN1CCC(COC(=O)c2cc(Cl)c(N)c3c2OCCO3)CC1` it was 109% (inactive); in that of `COc1ccc(CCNC[C@@H](O)c2ccc(O)cc2)cc1OC`, 91.4% (inactive).
Take `NC(=O)CNCCC(c1ccccc1)c1ccccc1`: the remaining activity in experiment [2] is 118% (inactive).
The same measure, in the same setting: in the case of `CC(C)C[C@H](NP(=O)(O)O[C@@H]1O[C@@H](C)[C@H](O)[C@@H](O)[C@H]1O)C(=O)N[C@@H](Cc1c[nH]c2ccccc12)C(=O)O` it was 89.8% (inactive).
The same measure, in the same setting: under `NC(=O)C(=O)O` stands 121% (inactive); under `CC(C)[C@H]1c2ccc(F)cc2CC[C@@]1(CCN(C)CCCc1nc2ccccc2[nH]1)OC(=O)C1CC1`, 118% (inactive).
`CCN(CC)CCCCCCCCOC(=O)c1cc(OC)c(OC)c(OC)c1`: the remaining activity in [2] is 100% (inactive).
